Calls of active or inactive are those of the source. The calls were made as follows: active = hit-call score of the fitted dose curve at least 0.9, where 1 is the maximum; inactive = score below 0.9.
Columns and labels:
[1] = read-out: Fatty acid synthase (Homo sapiens) (UniProt P49327); assay: LTEA_HepaRG_FASN: Life Technologies and Expression Analysis (LTEA) Assay for Fatty Acid Synthase (FASN) using HepaRG (AID 2283448); conditions: mRNA level, 48 h; actives raise or lower the signal
In short: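 Differentiated HepaRG cells in serum-free induction medium exposed 48 h in duplicate to eight half-log concentrations, top 100 uM, 0.5% DMSO. FASN mRNA by qRT-PCR normalised to ACTB, GAPDH, POLR2A; bidirectional fit versus DMSO.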

[2] = read-out: Cyclin D2 (CCND2), CCND2 (gene 894); assay: LTEA_HepaRG_CCND2: Life Technologies and Expression Analysis (LTEA) Assay for Cyclin D2 (CCND2) using HepaRG (AID 2283449); conditions: mRNA level, 48 h; actives raise or lower the signal;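 also: CCND2 transcript measured by TaqMan qRT-PCR and normalised to three housekeeping genes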
In short: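 Chemicals in 0.5% DMSO, eight half-log concentrations from 100 uM top, were applied in duplicate for 48 h to human HepaRG cells in serum-free induction medium. CCND2 mRNA by TaqMan qRT-PCR, normalised to ACTB/GAPDH/POLR2A; bidirectional fit versus DMSO.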

[3] = read-out: Cyclin Dependent Kinase Inhibitor 1A (CDKN1A), CDKN1A (gene 1026); assay: LTEA_HepaRG_CDKN1A: Life Technologies and Expression Analysis (LTEA) Assay for Cyclin Dependent Kinase Inhibitor 1A (CDKN1A) using HepaRG (AID 2283450); conditions: mRNA level, 48 h; actives raise or lower the signal
In short: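 Gain or loss of CDKN1A transcript is scored by bidirectional fitting against 0.5% DMSO vehicle. Human HepaRG cultures receive chemicals for 48 h across an 8-point series peaking at 100 uM; expression comes from qRT-PCR.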

[4] = read-out: Cyclin D1 (CCND1), CCND1 (gene 595); assay: LTEA_HepaRG_CCND1: Life Technologies and Expression Analysis (LTEA) Assay for Cyclin D1 (CCND1) using HepaRG (AID 2283451); conditions: mRNA level, 48 h; actives raise or lower the signal;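 as to AC50: TaqMan qRT-PCR transcript level normalised to ACTB GAPDH and POLR2A housekeeping genes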
In short: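 Expression change is measured by qRT-PCR in HepaRG cells after 48 h treatment across eight concentrations topping at 100 uM, with duplicate wells and DMSO (0.5%) serving as baseline for bidirectional fitting.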

[5] = read-out: catalase (CAT), CAT (gene 847); assay: LTEA_HepaRG_CAT: Life Technologies and Expression Analysis (LTEA) Assay for catalase (CAT) using HepaRG (AID 2283452); conditions: mRNA level, 48 h; actives raise or lower the signal;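 as to AC50: TaqMan qRT-PCR signal normalized to ACTB GAPDH and POLR2A housekeeping genes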
In short: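 HepaRG cells in serum-free induction medium, 0.5% DMSO vehicle, exposed 48 h in duplicate over 8 half-log concentrations from 100 uM. CAT mRNA measured by qRT-PCR, normalized to ACTB, GAPDH, POLR2A; bidirectional fit versus DMSO.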

[6] = read-out: flavin-containing dimethylaniline monooxygenases 3 (FMO3), FMO3 (gene 2328); assay: LTEA_HepaRG_FMO3: Life Technologies and Expression Analysis (LTEA) Assay for flavin-containing dimethylaniline monooxygenases 3 (FMO3) using HepaRG (AID 2283453); conditions: mRNA level, 48 h; actives raise or lower the signal
In short: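 Differentiated HepaRG cells in serum-free induction medium, exposed 48 h in duplicate to 8 half-log concentrations up to 100 uM in 0.5% DMSO. FMO3 mRNA by qRT-PCR, normalized to ACTB, GAPDH, POLR2A; bidirectional fit vs DMSO.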

[7] = read-out: Cytochrome P450 (CYP1A1), CYP1A1 (gene 1543); assay: LTEA_HepaRG_CYP1A1: Life Technologies and Expression Analysis (LTEA) Assay for Cytochrome P450 (CYP1A1) using HepaRG (AID 2283454); conditions: mRNA level, 48 h; actives raise or lower the signal
In short: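 Using HepaRG cultures with 0.5% DMSO as vehicle, eight-concentration exposures (max 100 uM) lasted 48 h. Transcript levels were measured by TaqMan qRT-PCR and normalized to ACTB, GAPDH and POLR2A.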

[8] = read-out: CFLAR gene, CFLAR (gene 8837); assay: LTEA_HepaRG_CFLAR: Life Technologies and Expression Analysis (LTEA) Assay for CFLAR gene using HepaRG (AID 2283455); conditions: mRNA level, 48 h; actives raise or lower the signal
In short: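 Differentiated HepaRG cells in serum-free induction medium were exposed 48 h in duplicate to eight half-log concentrations up to 100 uM in 0.5% DMSO; mRNA measured by TaqMan qRT-PCR, normalized to ACTB, GAPDH, POLR2A; bidirectional fitting versus DMSO.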

[9] = read-out: Forkhead box O1 (FOXO1), FOXO1 (gene 2308); assay: LTEA_HepaRG_FOXO1: Life Technologies and Expression Analysis (LTEA) Assay for Forkhead box O1 (FOXO1) using HepaRG (AID 2283456); conditions: mRNA level, 48 h; actives raise or lower the signal
In short: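 Differentiated HepaRG cells, in serum-free induction medium with 0.5% DMSO, exposed 48 h in duplicate to 8-point half-log series from 100 uM. FOXO1 mRNA measured by TaqMan qRT-PCR, normalized to ACTB, GAPDH, POLR2A; bidirectional fit versus DMSO.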

[10] = read-out: growth arrest and DNA damage 45 (GADD45A), GADD45A (gene 1647); assay: LTEA_HepaRG_GADD45A: Life Technologies and Expression Analysis (LTEA) Assay for growth arrest and DNA damage 45 (GADD45A) using HepaRG (AID 2283458); conditions: mRNA level, 48 h; actives raise or lower the signal
In short: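 Differentiated HepaRG cells exposed 48 h in serum-free induction medium to 8 concentrations, top 100 uM in half-log steps, 0.5% DMSO. GADD45A mRNA quantified by qRT-PCR, normalized to ACTB, GAPDH and POLR2A; bidirectional fit versus DMSO.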

[11] = read-out: ABC Transporter (ABCB1), ABCB1 (gene 5243); assay: LTEA_HepaRG_ABCB1: Life Technologies and Expression Analysis (LTEA) Assay for ABC Transporter (ABCB1) using HepaRG (AID 2283460); conditions: mRNA level, 48 h; actives raise or lower the signal
In short: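 HepaRG cells exposed in duplicate for 48 h in serum-free induction medium to eight half-log concentrations up to 100 uM in 0.5% DMSO. ABCB1 mRNA quantified by qRT-PCR, normalised to ACTB, GAPDH and POLR2A; fitted bidirectionally versus DMSO.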

[12] = read-out: growth arrest and DNA damage 45 (GADD45B), GADD45B (gene 4616); assay: LTEA_HepaRG_GADD45B: Life Technologies and Expression Analysis (LTEA) Assay for growth arrest and DNA damage 45 (GADD45B) using HepaRG (AID 2283461); conditions: mRNA level, 48 h; actives raise or lower the signal
In short: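 Human HepaRG monolayers receive chemicals for 48 h at eight half-log concentrations, highest 100 uM, in 0.5% DMSO. Expression is measured by TaqMan qRT-PCR and normalized to ACTB, GAPDH and POLR2A.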

[13] = read-out: ABC Transporter (ABCC3), ABCC3 (gene 8714); assay: LTEA_HepaRG_ABCC3: Life Technologies and Expression Analysis (LTEA) Assay for ABC Transporter (ABCC3) using HepaRG (AID 2283462); conditions: mRNA level, 48 h; actives raise or lower the signal
In short: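 Transcriptional change of ABCC3 in HepaRG after 48 h treatment, determined by qRT-PCR normalized to endogenous controls. Concentrations spanned eight half-log steps to 100 uM in 0.5% DMSO.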

[14] = read-out: ABC Transporter (ABCB11), ABCB11 (gene 8647); assay: LTEA_HepaRG_ABCB11: Life Technologies and Expression Analysis (LTEA) Assay for ABC Transporter (ABCB11) using HepaRG (AID 2283463); conditions: mRNA level, 48 h; actives raise or lower the signal
In short: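 Differentiated human HepaRG cells in serum-free induction medium, dosed in duplicate for 48 h. Eight-point half-log series from 100 uM in 0.5% DMSO; ABCB11 mRNA by qRT-PCR, normalized to ACTB, GAPDH, POLR2A, fitted bidirectionally versus DMSO.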

[15] = read-out: ABC Transporter (ABCC2), ABCC2 (gene 1244); assay: LTEA_HepaRG_ABCC2: Life Technologies and Expression Analysis (LTEA) Assay for ABC Transporter (ABCC2) using HepaRG (AID 2283464); conditions: mRNA level, 48 h; actives raise or lower the signal
In short: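 After plating and 48 h culture, HepaRG medium is replaced with serum-free induction medium and chemicals are added (8 concentrations, max 100 uM, 0.5% DMSO) for 48 h. Total RNA then undergoes qRT-PCR for ABCC2 with housekeeping normalization.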

[16] = read-out: Broad substrate specificity ATP-binding cassette transporter ABCG2 (Homo sapiens) (UniProt Q9UNQ0); assay: LTEA_HepaRG_ABCG2: Life Technologies and Expression Analysis (LTEA) Assay for ABC Transporter (ABCG2) using HepaRG (AID 2283465); conditions: mRNA level, 48 h; actives raise or lower the signal
In short: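 Differentiated HepaRG cells were exposed for 48 h in serum-free induction medium to 8 half-log concentrations, top 100 uM, in 0.5% DMSO. ABCG2 mRNA was measured by qRT-PCR, normalized to ACTB, GAPDH and POLR2A, with bidirectional fitting versus DMSO.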

[17] = read-out: ATP-citrate lyase (ACLY), ACLY (gene 47); assay: LTEA_HepaRG_ACLY: Life Technologies and Expression Analysis (LTEA) Assay for ATP-citrate lyase (ACLY) using HepaRG (AID 2283466); conditions: mRNA level, 48 h; actives raise or lower the signal
In short: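 Differentiated HepaRG cells exposed 48 h in serum-free induction medium to eight half-log concentrations up to 100 uM in 0.5% DMSO, duplicates. Transcript measured by Fluidigm TaqMan qRT-PCR, normalized to ACTB, GAPDH, POLR2A; bidirectional fit versus DMSO.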

[18] = read-out: Peroxisomal acyl-coenzyme A oxidase 1 (ACOX1) gene, ACOX1 (gene 51); assay: LTEA_HepaRG_ACOX1: Life Technologies and Expression Analysis (LTEA) Assay for Peroxisomal acyl-coenzyme A oxidase 1 (ACOX1) gene using HepaRG (AID 2283467); conditions: mRNA level, 48 h; actives raise or lower the signal
In short: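 HepaRG cells, plated 48 h then switched to serum-free induction medium, were exposed in duplicate for 48 h to 8-point half-log concentrations up to 100 uM in 0.5% DMSO. ACOX1 mRNA was measured by qRT-PCR, normalized to ACTB/GAPDH/POLR2A, and fitted bidirectionally versus DMSO.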

[19] = CEETOX_H295R_TESTO: CeeTox H295R High-throughput Steroidogenesis Assay for Testosterone (TESTO) (AID 2283457); conditions: actives raise or lower the signal
In short: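 Steroidogenesis in H295R cells following OECD 456 with minor changes; 48 h exposure. Medium testosterone by HPLC-MS/MS, DMSO as baseline, with MTT viability run in parallel.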

[20] = read-out: Forkhead box O3 (FOXO3), FOXO3 (gene 2309); assay: LTEA_HepaRG_FOXO3: Life Technologies and Expression Analysis (LTEA) Assay for Forkhead box O3 (FOXO3) using HepaRG (AID 2283459); conditions: mRNA level, 48 h; actives raise or lower the signal
In short: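 Differentiated human HepaRG cells, 48 h post-plating, exposed in duplicate for 48 h in serum-free induction medium; 8-point half-log series from 100 uM in 0.5% DMSO. FOXO3 mRNA by TaqMan qRT-PCR, normalized to ACTB/GAPDH/POLR2A; bidirectional fit versus DMSO.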

Measured: AC50

Fatty acid synthase (Homo sapiens), sequence (P49327 whole entry, looked up): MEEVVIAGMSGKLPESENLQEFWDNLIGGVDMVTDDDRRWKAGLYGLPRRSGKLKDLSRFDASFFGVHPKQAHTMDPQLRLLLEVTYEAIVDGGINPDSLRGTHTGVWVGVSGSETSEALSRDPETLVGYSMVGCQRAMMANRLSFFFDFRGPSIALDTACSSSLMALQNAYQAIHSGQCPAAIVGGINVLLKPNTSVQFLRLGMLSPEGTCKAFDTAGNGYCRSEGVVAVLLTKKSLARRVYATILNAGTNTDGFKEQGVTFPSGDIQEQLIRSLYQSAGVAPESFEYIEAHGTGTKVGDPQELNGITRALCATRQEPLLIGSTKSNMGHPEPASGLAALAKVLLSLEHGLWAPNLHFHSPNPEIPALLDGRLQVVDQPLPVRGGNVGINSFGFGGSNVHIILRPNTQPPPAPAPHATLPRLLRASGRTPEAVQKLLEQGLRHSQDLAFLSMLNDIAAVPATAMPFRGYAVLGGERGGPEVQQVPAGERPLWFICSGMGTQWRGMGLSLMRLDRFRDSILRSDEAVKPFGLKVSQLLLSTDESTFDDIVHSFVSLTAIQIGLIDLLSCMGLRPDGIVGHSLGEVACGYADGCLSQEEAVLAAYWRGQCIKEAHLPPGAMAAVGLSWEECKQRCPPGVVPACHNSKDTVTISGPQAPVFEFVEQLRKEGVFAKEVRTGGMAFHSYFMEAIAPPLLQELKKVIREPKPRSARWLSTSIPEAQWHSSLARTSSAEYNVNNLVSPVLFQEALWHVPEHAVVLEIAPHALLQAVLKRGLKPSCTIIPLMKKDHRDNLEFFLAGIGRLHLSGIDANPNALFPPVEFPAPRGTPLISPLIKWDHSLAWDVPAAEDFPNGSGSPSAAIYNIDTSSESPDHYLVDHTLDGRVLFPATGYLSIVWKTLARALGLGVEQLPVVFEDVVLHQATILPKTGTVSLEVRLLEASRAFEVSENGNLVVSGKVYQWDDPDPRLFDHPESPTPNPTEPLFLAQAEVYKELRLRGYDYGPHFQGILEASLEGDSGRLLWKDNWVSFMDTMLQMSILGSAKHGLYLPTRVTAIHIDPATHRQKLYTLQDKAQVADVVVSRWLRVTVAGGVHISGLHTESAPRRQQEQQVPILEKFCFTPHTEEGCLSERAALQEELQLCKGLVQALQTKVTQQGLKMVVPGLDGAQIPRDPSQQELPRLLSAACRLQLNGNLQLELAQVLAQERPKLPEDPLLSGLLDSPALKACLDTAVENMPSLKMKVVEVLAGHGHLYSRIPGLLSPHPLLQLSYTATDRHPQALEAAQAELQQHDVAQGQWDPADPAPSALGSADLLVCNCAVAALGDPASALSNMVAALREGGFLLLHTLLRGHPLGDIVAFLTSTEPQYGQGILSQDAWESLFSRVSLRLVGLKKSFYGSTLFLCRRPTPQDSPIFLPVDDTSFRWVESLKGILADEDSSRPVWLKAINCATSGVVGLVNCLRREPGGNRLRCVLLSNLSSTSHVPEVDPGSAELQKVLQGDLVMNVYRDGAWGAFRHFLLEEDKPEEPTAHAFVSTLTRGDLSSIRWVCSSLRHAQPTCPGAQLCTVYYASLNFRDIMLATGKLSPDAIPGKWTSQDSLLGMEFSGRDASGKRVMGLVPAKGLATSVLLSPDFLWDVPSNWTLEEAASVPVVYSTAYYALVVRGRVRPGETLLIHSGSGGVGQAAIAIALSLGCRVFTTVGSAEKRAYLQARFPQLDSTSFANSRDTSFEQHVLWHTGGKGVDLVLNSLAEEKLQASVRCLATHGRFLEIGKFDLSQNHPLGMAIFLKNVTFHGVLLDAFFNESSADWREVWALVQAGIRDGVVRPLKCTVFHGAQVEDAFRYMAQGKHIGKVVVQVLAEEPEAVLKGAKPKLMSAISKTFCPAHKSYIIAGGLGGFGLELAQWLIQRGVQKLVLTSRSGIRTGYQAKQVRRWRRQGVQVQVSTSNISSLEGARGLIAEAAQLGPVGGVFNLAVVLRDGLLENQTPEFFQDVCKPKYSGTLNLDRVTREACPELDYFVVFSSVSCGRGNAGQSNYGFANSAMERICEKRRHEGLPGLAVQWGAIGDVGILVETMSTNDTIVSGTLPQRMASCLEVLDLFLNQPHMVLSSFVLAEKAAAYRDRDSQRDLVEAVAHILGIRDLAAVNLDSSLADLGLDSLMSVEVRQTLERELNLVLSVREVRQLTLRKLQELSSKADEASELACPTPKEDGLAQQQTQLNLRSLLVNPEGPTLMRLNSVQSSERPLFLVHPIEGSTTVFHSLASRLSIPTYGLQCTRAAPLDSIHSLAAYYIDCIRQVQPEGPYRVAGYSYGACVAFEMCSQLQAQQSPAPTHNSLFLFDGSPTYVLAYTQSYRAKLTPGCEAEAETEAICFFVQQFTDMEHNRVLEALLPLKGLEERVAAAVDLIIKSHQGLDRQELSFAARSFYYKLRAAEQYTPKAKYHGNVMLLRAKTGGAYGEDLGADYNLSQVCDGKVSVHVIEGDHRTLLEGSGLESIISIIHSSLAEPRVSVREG
Broad substrate specificity ATP-binding cassette transporter ABCG2 (Homo sapiens), sequence (Q9UNQ0 whole entry, looked up): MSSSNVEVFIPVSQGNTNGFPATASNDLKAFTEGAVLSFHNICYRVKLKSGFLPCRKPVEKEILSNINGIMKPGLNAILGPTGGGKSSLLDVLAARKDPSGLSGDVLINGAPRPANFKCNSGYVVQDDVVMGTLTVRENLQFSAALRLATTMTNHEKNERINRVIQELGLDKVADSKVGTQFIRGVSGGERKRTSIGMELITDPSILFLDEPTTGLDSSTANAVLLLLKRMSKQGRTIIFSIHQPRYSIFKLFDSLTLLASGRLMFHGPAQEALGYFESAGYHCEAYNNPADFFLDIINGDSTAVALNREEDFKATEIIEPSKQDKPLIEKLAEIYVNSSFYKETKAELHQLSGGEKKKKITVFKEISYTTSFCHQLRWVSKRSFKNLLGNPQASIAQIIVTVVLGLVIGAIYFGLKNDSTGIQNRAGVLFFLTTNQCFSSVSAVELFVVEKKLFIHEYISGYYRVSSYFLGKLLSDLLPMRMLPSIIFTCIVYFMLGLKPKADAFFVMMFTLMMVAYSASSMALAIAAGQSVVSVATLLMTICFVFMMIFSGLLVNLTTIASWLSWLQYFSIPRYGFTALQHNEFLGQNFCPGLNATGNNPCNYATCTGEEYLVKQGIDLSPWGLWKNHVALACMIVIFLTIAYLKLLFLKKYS

CC(=O)c1ccccc1
active: [7] 76700 nM
inactive: [1] | [2] | [3] | [4] | [5] | [6] | [8] | [9] | [10] | [11] | [12] | [13] | [14] | [15] | [16] | [17] | [18]

COc1cc2c(c(OC)c1OC)-c1ccc(OC)c(=O)cc1[C@@H](NC(C)=O)CC2
inactive: [2] | [3] | [19] | [10] | [12] | [16] | [17]
active: [1] 57.5 nM | [4] 17.8 nM | [5] 77.2 nM | [6] 47.7 nM | [7] 57.5 nM | [8] 66.3 nM | [9] 30.9 nM | [11] 79.7 nM | [14] 63.4 nM | [15] 133 nM | [18] 98.9 nM

Nc1ccn([C@@H]2O[C@H](CO)[C@@H](O)[C@@H]2O)c(=O)n1
inactive: [1] | [2] | [3] | [4] | [5] | [6] | [8] | [9] | [10] | [20] | [11] | [12] | [14] | [15] | [16] | [17] | [18]
active: [7] 77300 nM

C=CN1CCCC1=O
active: [7] 50000 nM
inactive: [1] | [2] | [3] | [4] | [5] | [6] | [8] | [9] | [10] | [20] | [11] | [12] | [14] | [15] | [16] | [17] | [18]

CCCCCCCCN(C)C
inactive: [1] | [2] | [3] | [4] | [5] | [6] | [7] | [8] | [9] | [10] | [20] | [11] | [12] | [14] | [15] | [16] | [17] | [18]

O=S(=O)(O)c1ccc(N=Nc2c(O)ccc3cc(S(=O)(=O)O)ccc23)cc1
inactive: [1] | [2] | [3] | [4] | [5] | [6] | [8] | [9] | [10] | [11] | [12] | [13] | [14] | [15] | [16] | [17] | [18]
active: [7] 50000 nM

OC[C@H]1O[C@@](CO)(O[C@H]2O[C@H](CO)[C@@H](O)[C@H](O)[C@H]2O)[C@@H](O)[C@@H]1O
inactive: [1] | [2] | [3] | [4] | [5] | [6] | [8] | [9] | [10] | [20] | [11] | [12] | [13] | [14] | [15] | [16] | [17] | [18]
active: [7] 67100 nM

Source: PubChem BioAssay (EPA / NIEHS)
